Assay in all cases: DAPPL (digital affinity profiling via proximity ligation, sequencing); 10 mM Tris-HCl pH 7.5, 50 mM NaCl, 1 mM DTT, 4% glycerol, room temperature, 30 min; GST-TFs on glutathione beads, 16-mer random dsDNA library, 0.1% formaldehyde crosslink after washing; high values mean tight binding
What all share (conditions): protein: recombinant; tags: N-terminal GST; dsDNA, one strand shown

One assay concerns the target T1, ELK1 (Homo sapiens, UniProt P19419 1-428).
T1 sequence: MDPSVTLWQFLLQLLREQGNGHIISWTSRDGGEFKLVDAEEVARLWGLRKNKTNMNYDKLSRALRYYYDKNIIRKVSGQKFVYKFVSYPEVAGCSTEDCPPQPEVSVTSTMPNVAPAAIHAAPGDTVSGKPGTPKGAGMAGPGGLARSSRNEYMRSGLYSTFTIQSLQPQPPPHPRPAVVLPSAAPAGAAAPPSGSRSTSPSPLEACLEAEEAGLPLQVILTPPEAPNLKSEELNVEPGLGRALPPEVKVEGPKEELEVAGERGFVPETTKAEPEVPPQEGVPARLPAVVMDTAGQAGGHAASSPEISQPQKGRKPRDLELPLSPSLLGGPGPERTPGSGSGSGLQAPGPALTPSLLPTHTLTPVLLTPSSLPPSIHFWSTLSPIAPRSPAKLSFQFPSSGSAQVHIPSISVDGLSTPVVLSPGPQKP
Put shortly:
(§1)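 Pools were built from human transcription factors expressed in yeast as GST fusions, captured on glutathione beads and DNA-barcoded, along with a tag-only sample. Incubation with 200 nmole of a 16-mer random double-stranded DNA library lasted 30 min at room temperature in Tris/NaCl/DTT/glycerol buffer, and was followed by washing, 0.1% formaldehyde crosslinking, proximity ligation, PCR amplification and Illumina NextSeq500 sequencing. Binding signal is the quotient of each hexamer's read frequency for a factor and its frequency for the tag-only sample.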

A further assay addresses T2, ERG (Homo sapiens, UniProt P11308 1-479).
T2 sequence: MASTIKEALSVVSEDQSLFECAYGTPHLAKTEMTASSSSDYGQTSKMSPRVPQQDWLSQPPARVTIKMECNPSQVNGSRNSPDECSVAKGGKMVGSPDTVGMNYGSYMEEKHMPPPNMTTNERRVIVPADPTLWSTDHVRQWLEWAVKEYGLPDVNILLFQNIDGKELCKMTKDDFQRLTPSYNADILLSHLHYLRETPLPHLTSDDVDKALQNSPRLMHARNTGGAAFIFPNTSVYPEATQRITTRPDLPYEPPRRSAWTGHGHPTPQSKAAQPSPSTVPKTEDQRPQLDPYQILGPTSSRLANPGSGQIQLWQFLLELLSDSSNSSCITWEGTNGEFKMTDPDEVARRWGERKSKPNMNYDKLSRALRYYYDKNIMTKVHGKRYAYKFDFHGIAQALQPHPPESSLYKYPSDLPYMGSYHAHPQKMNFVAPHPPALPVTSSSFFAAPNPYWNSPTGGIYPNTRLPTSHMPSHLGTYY
In a few lines: as §1

The next assay has as its target ELF1 (Homo sapiens, UniProt P32519 1-619). Put shortly:
as §1

The next assay concerns the target T3, EHF (Homo sapiens, UniProt Q9NZC4 1-300).
T3 sequence: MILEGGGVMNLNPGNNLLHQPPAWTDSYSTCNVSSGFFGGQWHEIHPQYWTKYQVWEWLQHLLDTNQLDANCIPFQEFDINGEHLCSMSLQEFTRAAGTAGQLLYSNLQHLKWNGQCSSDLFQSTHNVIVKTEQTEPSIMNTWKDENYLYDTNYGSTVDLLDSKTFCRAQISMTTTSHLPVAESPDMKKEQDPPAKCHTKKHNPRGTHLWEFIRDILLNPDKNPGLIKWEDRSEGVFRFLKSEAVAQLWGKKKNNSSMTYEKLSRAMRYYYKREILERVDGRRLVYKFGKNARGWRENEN
In a few lines:
as §1

In a further assay the target is SPI1 (Homo sapiens, UniProt P17947 1-270). In a few lines:
as §1

For another assay, the target named is SPIB (Homo sapiens, UniProt Q01892 1-262). Put shortly:
as §1

The next assay deals with T4, FEV (Homo sapiens, UniProt Q99581 1-238).
T4 sequence: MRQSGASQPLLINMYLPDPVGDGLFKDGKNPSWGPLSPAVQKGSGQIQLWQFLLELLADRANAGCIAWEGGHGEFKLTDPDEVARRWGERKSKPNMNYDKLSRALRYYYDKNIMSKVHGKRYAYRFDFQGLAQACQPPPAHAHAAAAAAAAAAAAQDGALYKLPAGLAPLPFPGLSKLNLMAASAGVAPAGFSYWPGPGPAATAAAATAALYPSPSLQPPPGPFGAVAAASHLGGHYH
In a few lines:
as §1

Another assay has as its target ETV5 (Homo sapiens, UniProt P41161 1-510). In a few lines:
as §1

For the next assay, the target named is T5, ELK4 (Homo sapiens, UniProt P28324-2 1-405).
T5 sequence: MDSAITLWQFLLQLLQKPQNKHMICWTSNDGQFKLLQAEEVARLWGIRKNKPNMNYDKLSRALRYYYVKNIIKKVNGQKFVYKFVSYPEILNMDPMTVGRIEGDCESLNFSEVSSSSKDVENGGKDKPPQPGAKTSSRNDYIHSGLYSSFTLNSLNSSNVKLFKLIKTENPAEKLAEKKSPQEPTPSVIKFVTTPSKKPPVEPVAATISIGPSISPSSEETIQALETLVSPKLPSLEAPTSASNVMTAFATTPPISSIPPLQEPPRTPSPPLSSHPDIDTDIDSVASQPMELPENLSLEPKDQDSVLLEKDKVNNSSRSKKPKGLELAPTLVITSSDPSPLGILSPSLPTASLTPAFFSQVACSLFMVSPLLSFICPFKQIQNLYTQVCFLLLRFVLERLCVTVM
In a few lines:
as §1

Another assay has as its target T6, ETV2 (Homo sapiens, UniProt O00321 1-342).
T6 sequence: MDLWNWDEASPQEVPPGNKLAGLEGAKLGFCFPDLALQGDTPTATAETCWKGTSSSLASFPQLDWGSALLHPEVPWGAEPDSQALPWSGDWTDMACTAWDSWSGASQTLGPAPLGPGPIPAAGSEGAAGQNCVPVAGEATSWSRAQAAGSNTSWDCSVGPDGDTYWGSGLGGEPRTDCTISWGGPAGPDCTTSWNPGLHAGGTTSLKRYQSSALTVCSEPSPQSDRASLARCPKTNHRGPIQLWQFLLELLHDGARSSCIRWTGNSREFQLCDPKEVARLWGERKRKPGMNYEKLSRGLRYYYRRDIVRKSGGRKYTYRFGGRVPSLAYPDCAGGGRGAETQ
In a few lines: as §1

The target of a further assay is ETV1 (Homo sapiens, UniProt P50549 1-477). Put shortly: as §1
ETV1, sequence (P50549 whole entry): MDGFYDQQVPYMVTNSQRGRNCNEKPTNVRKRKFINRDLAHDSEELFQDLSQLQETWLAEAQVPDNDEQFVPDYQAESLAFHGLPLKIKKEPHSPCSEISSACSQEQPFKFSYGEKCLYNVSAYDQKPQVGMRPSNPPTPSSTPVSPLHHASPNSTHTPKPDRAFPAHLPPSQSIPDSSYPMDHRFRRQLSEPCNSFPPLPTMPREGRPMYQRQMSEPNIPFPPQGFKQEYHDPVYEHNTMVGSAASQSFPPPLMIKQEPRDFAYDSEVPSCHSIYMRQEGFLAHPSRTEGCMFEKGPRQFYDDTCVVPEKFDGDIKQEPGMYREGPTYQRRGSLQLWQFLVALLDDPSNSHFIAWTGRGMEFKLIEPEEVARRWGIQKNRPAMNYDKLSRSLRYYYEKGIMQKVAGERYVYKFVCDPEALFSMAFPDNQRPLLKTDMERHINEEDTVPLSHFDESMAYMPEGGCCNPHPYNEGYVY
A further assay has as its target T7, ERF (Homo sapiens, UniProt P50548 1-548).
T7 sequence: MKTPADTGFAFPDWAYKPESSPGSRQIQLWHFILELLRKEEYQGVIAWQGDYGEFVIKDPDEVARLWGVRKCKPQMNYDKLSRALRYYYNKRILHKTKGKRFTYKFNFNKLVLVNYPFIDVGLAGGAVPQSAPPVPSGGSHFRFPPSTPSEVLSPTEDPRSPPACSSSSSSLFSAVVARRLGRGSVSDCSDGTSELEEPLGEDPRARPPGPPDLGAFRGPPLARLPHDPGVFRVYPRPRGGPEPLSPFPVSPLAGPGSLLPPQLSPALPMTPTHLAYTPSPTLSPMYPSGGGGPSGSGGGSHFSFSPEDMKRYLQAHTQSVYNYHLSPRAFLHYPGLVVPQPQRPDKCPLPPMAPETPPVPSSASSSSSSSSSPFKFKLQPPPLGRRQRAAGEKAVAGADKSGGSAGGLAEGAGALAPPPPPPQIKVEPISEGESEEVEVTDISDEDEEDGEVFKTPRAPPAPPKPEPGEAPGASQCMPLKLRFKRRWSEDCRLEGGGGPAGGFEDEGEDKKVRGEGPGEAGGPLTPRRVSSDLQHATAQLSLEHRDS
Put shortly:
as §1

The next assay concerns the target T8, ETV3L (Homo sapiens, UniProt Q6ZN32 1-361).
T8 sequence: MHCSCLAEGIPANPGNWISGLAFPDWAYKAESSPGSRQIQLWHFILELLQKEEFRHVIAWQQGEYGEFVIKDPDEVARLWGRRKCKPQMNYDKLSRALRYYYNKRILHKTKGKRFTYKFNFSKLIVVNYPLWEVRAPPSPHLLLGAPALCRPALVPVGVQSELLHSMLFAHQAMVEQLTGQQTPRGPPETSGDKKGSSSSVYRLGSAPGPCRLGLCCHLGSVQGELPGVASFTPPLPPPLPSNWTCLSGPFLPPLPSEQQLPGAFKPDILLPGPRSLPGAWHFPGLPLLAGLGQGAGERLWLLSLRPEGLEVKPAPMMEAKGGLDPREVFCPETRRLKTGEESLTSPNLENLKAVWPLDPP
In a few lines:
as §1

A further assay deals with T9, ETS2 (Homo sapiens, UniProt P15036 1-469).
T9 sequence: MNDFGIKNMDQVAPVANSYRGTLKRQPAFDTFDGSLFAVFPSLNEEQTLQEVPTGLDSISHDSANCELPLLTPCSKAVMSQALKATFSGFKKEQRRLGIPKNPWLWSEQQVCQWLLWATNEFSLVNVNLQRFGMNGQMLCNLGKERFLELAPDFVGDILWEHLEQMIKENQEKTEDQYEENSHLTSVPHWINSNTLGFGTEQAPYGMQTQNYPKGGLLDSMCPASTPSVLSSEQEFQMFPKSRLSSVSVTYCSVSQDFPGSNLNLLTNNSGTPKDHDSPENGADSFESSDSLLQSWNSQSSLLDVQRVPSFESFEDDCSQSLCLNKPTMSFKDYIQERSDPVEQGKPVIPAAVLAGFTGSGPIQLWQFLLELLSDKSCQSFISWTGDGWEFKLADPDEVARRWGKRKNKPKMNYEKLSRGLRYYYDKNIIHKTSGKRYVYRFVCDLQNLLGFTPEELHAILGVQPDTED
Put shortly:
as §1

A further assay concerns the target T10, SPDEF (Homo sapiens, UniProt O95238 1-335).
T10 sequence: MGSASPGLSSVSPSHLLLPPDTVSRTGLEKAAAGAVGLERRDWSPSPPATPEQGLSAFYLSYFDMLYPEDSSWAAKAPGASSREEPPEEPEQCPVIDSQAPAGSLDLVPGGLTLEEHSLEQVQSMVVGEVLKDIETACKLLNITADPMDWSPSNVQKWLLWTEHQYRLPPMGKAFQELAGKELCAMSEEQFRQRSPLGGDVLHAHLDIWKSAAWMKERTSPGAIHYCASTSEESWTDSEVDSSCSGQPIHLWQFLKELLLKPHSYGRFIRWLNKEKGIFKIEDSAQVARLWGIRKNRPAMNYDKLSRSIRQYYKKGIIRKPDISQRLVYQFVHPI
Put shortly:
as §1

The target of a further assay is T11, ETV3 (Homo sapiens, UniProt P41162-2 1-143).
T11 sequence: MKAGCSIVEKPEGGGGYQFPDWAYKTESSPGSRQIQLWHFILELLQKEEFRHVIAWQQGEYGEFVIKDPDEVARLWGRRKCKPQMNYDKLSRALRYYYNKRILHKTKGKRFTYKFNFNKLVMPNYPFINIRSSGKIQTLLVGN
In a few lines: as §1

For a further assay, the target named is ETV6 (Homo sapiens, UniProt P41212 1-452). Put shortly:
as §1

Drawing on PMC7862700, “An all-to-all approach to the identification of sequence-specific readers for epigenetic DNA modifications on cytosine”, this text covers binding signal for 1 sequence.

ETV5, sequence (P41161 whole entry): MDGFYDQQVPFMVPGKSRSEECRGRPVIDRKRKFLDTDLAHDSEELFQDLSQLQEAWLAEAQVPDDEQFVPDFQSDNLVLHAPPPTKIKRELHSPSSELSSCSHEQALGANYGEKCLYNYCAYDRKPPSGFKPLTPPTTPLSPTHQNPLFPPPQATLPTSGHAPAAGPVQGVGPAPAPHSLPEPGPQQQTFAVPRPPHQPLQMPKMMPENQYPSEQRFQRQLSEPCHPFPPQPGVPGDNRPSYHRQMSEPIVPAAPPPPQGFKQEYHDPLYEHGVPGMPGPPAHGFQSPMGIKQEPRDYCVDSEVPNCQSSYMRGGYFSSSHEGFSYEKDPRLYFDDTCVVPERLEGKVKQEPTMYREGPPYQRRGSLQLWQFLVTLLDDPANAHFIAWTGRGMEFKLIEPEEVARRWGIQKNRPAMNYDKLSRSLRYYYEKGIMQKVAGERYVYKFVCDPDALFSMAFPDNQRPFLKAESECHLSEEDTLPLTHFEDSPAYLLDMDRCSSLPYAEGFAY
ELF1, sequence (P32519 whole entry): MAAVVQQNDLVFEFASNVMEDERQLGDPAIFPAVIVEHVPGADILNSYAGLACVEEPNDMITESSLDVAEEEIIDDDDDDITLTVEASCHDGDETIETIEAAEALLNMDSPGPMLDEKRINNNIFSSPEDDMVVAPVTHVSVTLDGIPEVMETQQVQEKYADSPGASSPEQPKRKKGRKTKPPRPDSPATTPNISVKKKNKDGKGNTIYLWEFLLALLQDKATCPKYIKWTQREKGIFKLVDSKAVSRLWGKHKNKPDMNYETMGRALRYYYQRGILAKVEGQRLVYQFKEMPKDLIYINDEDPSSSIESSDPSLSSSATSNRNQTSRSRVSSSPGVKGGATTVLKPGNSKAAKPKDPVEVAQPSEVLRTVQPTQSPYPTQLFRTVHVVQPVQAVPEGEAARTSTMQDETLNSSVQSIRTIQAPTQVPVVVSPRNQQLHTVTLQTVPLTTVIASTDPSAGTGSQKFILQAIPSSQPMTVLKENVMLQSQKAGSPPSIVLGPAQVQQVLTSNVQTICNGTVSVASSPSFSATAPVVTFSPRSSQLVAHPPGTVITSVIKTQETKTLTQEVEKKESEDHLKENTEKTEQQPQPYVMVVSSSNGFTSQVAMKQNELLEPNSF
ETV6, sequence (P41212 whole entry): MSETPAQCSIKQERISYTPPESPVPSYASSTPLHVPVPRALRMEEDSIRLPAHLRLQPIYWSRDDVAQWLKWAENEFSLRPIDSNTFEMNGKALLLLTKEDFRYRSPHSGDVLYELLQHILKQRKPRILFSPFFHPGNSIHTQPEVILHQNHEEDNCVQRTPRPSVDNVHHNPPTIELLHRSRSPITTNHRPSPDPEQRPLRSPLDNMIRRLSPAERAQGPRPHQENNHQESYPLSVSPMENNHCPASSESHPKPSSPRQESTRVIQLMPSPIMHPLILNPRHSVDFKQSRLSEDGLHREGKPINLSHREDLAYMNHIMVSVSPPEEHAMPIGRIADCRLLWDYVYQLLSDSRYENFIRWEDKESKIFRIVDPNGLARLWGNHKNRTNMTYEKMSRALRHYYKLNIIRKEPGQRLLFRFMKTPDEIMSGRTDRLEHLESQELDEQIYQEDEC
SPIB, sequence (Q01892 whole entry): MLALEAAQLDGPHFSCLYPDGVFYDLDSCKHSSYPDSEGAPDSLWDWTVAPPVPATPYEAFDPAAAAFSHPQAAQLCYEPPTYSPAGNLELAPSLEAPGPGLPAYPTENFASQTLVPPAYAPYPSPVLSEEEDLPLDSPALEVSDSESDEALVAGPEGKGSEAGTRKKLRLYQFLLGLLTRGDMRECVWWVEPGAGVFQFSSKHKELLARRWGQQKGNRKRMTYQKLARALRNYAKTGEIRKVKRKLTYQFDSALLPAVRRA

For the sequence CGACTG, the binding signal is 1.13 fold enrichment (6-mer frequency, TF over GST control) in the assay with ELK1; 1.05 fold enrichment (6-mer frequency, TF over GST control) with ERG; 1.08 fold enrichment (6-mer frequency, TF over GST control) with ELF1; 1.02 fold enrichment (6-mer frequency, TF over GST control) with EHF; 1.04 fold enrichment (6-mer frequency, TF over GST control) in the assay with SPI1; 1.05 fold enrichment (6-mer frequency, TF over GST control) in the assay with SPIB. Also, the binding signal was 1.1 fold enrichment (6-mer frequency, TF over GST control) with FEV; 1.06 fold enrichment (6-mer frequency, TF over GST control) with ETV5; 1.22 fold enrichment (6-mer frequency, TF over GST control) with ELK4; 1.19 fold enrichment (6-mer frequency, TF over GST control) with ETV2; 1.13 fold enrichment (6-mer frequency, TF over GST control) in the assay with ETV1; 1.17 fold enrichment (6-mer frequency, TF over GST control) in the assay with ERF. The binding signal with ETV3L is 1.07 fold enrichment (6-mer frequency, TF over GST control); with ETS2, 1.08 fold enrichment (6-mer frequency, TF over GST control); with SPDEF, 1.06 fold enrichment (6-mer frequency, TF over GST control); in the assay with ETV3 it was 1.05 fold enrichment (6-mer frequency, TF over GST control); in the assay with ETV6, 1.02 fold enrichment (6-mer frequency, TF over GST control).
